Structures are written as SMILES. Screen size: about 310,000 compounds; about 1,000 (0.32%) were called active. No rule for the calls is given here. Only a sample is shown. Entries with a potency or affinity are not part of this list.

The experiment is described as follows: Inhibition of PhoP regulon, Salmonella typhi GFP reporter cells, confirmation, 4 h (AID 1850).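 Also: 0% = induced wells with vehicle and 100% = uninduced wells.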 The settings on record: Salmonella Typhi PhoP-promoter GFP reporter, fluorescence, at 50 µM, hits give high values.
With `O=C(NCCF)C1Nc2ccc(OC(F)(F)F)cc2C2C=CCC12` (stereo not drawn), the inhibition was 9.88% (inactive).

With `C=CCN(C(=O)c1csnn1)C(C(=O)NCc1ccccc1)c1c(F)cccc1Cl` (stereo not drawn), the inhibition was -1.14% (inactive).

As to `CN(CC(=O)N1CCN(c2cccc(Cl)c2)CC1)S(=O)(=O)c1cccs1`, the inhibition was 2.82% (inactive).

For the molecule `CCOC(=O)C(C)NC(=O)CCc1nnc2ccc(N3CCCCC3)nn12` (stereo not drawn), the inhibition is 1.43% (inactive).

For `CC(=O)c1c(C)[nH]c(C(=O)N2CCN(c3ccccn3)CC2)c1C`, the inhibition is 2.98% (inactive).

On to `Nc1nnc(SCC(=O)OCC(=O)c2ccccc2Br)s1`, for which the inhibition is 1.19% (inactive).

`C#CCOCCOCCOCCNc1nc(N2CCOCC2)nc(N2CCN(C(=O)CCCCCCCCCCNC(=O)[C@@H]([C@H](C)CC)n3cc(CCCCCN)nn3)CC2)n1`: the inhibition is 2.64% (inactive).

Regarding `C#CCOCCOCCOCCNc1nc(N2CCN(C(=O)CCCCCCCCCCNC(=O)Cn3cc(C[C@@H](C)O)nn3)CC2)nc(N2CCN(C(=O)CCCCCCCCCCNC(=O)[C@@H]([C@H](C)O)n3cc(C)nn3)CC2)n1`, the inhibition was -25.3% (inactive).

Take `C#CCOCCOCCOCCNc1nc(N2CCN(C(=O)CCCCCCCCCCNC(=O)Cn3cc(CCCCCN)nn3)CC2)nc(N2CCN(C(=O)CCCCCCCCCCNC(=O)Cn3cc(C[C@@H](C)O)nn3)CC2)n1`: the inhibition is -2.3% (inactive).

Turning to `C#CCOCCOCCOCCNc1nc(N2CCN(C(=O)CCCCCCCCCCNC(=O)[C@H](CCC(=O)O)n3cc(CCCCCN)nn3)CC2)nc(N2CCN(C(=O)CCCCCCCCCCNC(=O)[C@@H]([C@H](C)O)n3cc(C)nn3)CC2)n1`, the inhibition was -1.84% (inactive).

In the case of `C#CCOCCOCCOCCNc1nc(N2CCN(C(=O)Cn3cc(CCCCN)nn3)CC2)nc(N2CCN(C(=O)[C@H]([C@@H](C)CC)n3cc(CCCN=C(N)N)nn3)CC2)n1`, the inhibition is 5.45% (inactive).

On to `C#CCOCCOCCOCCNc1nc(N2CCN(C(=O)CCCCCCCCCCNC(=O)Cn3cc(C[C@@H](C)O)nn3)CC2)nc(N2CCN(C(=O)CCCCCCCCCCNC(=O)[C@@H](CCC(=O)O)n3cc(CCCCCN)nn3)CC2)n1`, for which the inhibition was -25.1% (inactive).

As for `C#CCOCCOCCOCCNc1nc(N2CCN(C(=O)CCCCCCCCCCNC(=O)Cn3cc(CCCCCN)nn3)CC2)nc(N2CCN(C(=O)CCCCCCCCCCNC(=O)[C@H](CO)n3cc(CCCCCN)nn3)CC2)n1`, the inhibition is 16.5% (inactive).

As for `C#CCOCCOCCOCCNc1nc(N2CCN(C(=O)Cn3cc(CCCN=C(N)N)nn3)CC2)nc(N2CCN(C(=O)[C@H]([C@@H](C)CC)n3cc(CCCCN)nn3)CC2)n1`, the inhibition was -18% (inactive).

Regarding `CN(CC(=O)NCc1ccncc1)S(=O)(=O)c1ccc(F)cc1`, the inhibition was 9.34% (inactive).

Regarding `COc1cc(C(=O)NCC(=O)N/N=C(\C)Cc2ccccc2)cc(OC)c1OC`, the inhibition was 8.05% (inactive).

On to `Cc1cccc(CC(C)NC(=O)c2cc(COc3ccc(C)c(C)c3)on2)n1` (stereo not drawn), for which the inhibition was -0.63% (inactive).

With `CCN(CC(=O)N1CCC(C(N)=O)CC1)S(=O)(=O)c1ccc(Cl)cc1`, the inhibition was -8.55% (inactive).

Consider `Cc1ccc(-c2noc(CSc3nnc(CCc4ccccc4)n3-c3ccccc3)n2)cc1`, for which the inhibition was -7.22% (inactive).

Consider `CCCCc1ccc(NC(=O)Nc2c(C)n(C)n(-c3ccccc3)c2=O)cc1`, for which the inhibition is -5.72% (inactive).

Consider `O=C(NNC(=O)C1C2C=CC(C2)C1C(=O)O)c1cc(Cl)ccc1O` (stereo not drawn), for which the inhibition was -4.67% (inactive).

For `COc1ccc(C2NCCc3c2[nH]c2ccccc32)cc1CSc1nc2ccccc2s1` (stereo not drawn), the inhibition is -3.05% (inactive).

Take `COc1cc(C2NCCc3c2[nH]c2ccccc32)ccc1OC(C)C` (stereo not drawn): the inhibition was -4.21% (inactive).

In the case of `CC(=O)N1CCN(S(=O)(=O)c2cccc(C(=O)NNC(=O)COc3ccc(Cl)cc3C)c2)CC1`, the inhibition was 3.91% (inactive).

For the molecule `COc1ccc(Cn2c(O)c(/C=N/NC(=O)c3ccccc3O)c(=O)[nH]c2=O)cc1`, the inhibition is -3.02% (inactive).

Regarding `Cc1ccccc1NC(=S)NCC(c1cccnc1)N(C)C` (stereo not drawn), the inhibition was 4.06% (inactive).

As to `Cc1cccc(CN2CCc3c([nH]c4ccccc34)C2)c1`, the inhibition is 8.05% (inactive).

Take `CSc1ccc(CN2CCc3c([nH]c4ccccc34)C2)cc1`: the inhibition is 2.22% (inactive).

Turning to `COc1ccccc1CN1CCc2c([nH]c3ccccc23)C1`, the inhibition is 3.76% (inactive).

`Clc1cccc(CN2CCc3c([nH]c4ccccc34)C2)c1`: the inhibition was 1.94% (inactive).

With `O=C(C1CCCN(S(=O)(=O)c2cccc3nonc23)C1)N1CCC(Cc2ccccc2)CC1` (stereo not drawn), the inhibition was -9.59% (inactive).

For the molecule `CS(=O)(=O)c1ccc(Cl)c(C(=O)NC2CCSc3ccccc32)c1` (stereo not drawn), the inhibition was 12.6% (inactive).

As to `COc1ccccc1/C=N/NC(=O)c1ccc(-c2ccccc2)cc1`, the inhibition was -0.08% (inactive).

In the case of `COc1ccc(C2CC(=O)C3=C(C2)Nc2ccccc2NC3c2coc3ccccc3c2=O)cc1OC` (stereo not drawn), the inhibition is -2.61% (inactive).

With `Cc1cc(Nc2ccc(C)c(C)c2)c2ccccc2n1`, the inhibition is -4.07% (inactive).

Turning to `CC(=O)c1ccc(Nc2cc(C)nc3c(C)cc(C)cc23)cc1`, the inhibition was 7.05% (inactive).

On to `COc1ccc(Nc2cc(C)nc3c(C)cccc23)cc1OC`, for which the inhibition is -3.72% (inactive).

Take `COc1ccc2nc(C)cc(N/N=C/c3ccc(F)cc3)c2c1`: the inhibition is -3.4% (inactive).

Turning to `COc1ccc(/C=N/Nc2cc(C)nc3ccc(OC)cc23)c(OC)c1`, the inhibition is 0.09% (inactive).

On to `Cc1ccc(Nc2cc(C)nc3ccccc23)c(C)c1`, for which the inhibition was 10.4% (inactive).

Consider `Cc1ccc2nc(C)cc(N/N=C/c3cccc(O)c3)c2c1`, for which the inhibition is -4.26% (inactive).

As for `COc1cccc2c(N/N=C/c3ccccc3)cc(C)nc12`, the inhibition was 0.63% (inactive).

Turning to `CCCCOc1ccc(NC(=O)C(=O)NCCCn2ccnc2)cc1`, the inhibition is -4.73% (inactive).

Regarding `CC[C@H](C)[C@@H]1NC(=O)c2cc([N+](=O)[O-])cc(F)c2NCCCC[C@@H](C(N)=O)NC(=O)[C@H](CCCCN)NC1=O`, the inhibition was 1.42% (inactive).

Regarding `CCOc1ccc(CNc2nnnn2C)cc1OC`, the inhibition is -3.66% (inactive).

`COc1ccc(NS(=O)(=O)c2cccc(NC(=O)NCCCl)c2)cc1`: the inhibition is -19.5% (inactive).

In the case of `CC(=O)Nc1ccc(/C=N/N2C(=O)NC(C)(c3ccc(OC(F)F)cc3)C2=O)cc1` (stereo not drawn), the inhibition is -10% (inactive).

In the case of `Cc1ccc(NC(=O)CSCC(=O)Nc2ncc3c(n2)CC(c2ccco2)CC3=O)cc1` (stereo not drawn), the inhibition is 2.49% (inactive).

The term inhibition denotes the relative decrease from the control value, in per cent.

Values taken from PubChem BioAssay AID1850 (Southern Research Specialized Biocontainment Screening …, 2009).
